# Screen size: about 360,000 compounds; about 16,000 (4.4%) were called active. Inconclusive results (about 9%) are left out. The call rests on the fitted dose curve; in most records, active means well fitted inhibition curve with a large enough effect; inconclusive means small, poorly fitted or top-dose-only effect; inactive means no such curve, though single readings can be large or run the other way. The list comes from a sample in which actives are over-represented; it also holds similar structures and randomly drawn compounds. Where a call stands in place of a potency, no number is given.
# Molecular target: Bromodomain adjacent to zinc finger domain protein 2B (Homo sapiens) (UniProt Q9UIF8)
# Experiment: qHTS Assay for Inhibitors of BAZ2B; further: nearly all actives have a fitted effect of over 60% in size
# Conditions: AlphaScreen BAZ2B-H3K14Ac peptide displacement; series mostly up to 114 µM
# How it was run: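 AlphaScreen displacement of biotin-H3(5-23)K14Ac peptide (50 nM final) from BAZ2B (50 nM final) in PBS pH 7.4, 0.01% Tween-20; complex preformed 30 min RT, then compounds (top 110 uM) 30 min RT, beads 20 min dark.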
# Potency means the concentration at half of the fitted maximal effect.
# Bromodomain adjacent to zinc finger domain protein 2B (Homo sapiens), sequence (Q9UIF8 whole entry, looked up, the tested form may be a part): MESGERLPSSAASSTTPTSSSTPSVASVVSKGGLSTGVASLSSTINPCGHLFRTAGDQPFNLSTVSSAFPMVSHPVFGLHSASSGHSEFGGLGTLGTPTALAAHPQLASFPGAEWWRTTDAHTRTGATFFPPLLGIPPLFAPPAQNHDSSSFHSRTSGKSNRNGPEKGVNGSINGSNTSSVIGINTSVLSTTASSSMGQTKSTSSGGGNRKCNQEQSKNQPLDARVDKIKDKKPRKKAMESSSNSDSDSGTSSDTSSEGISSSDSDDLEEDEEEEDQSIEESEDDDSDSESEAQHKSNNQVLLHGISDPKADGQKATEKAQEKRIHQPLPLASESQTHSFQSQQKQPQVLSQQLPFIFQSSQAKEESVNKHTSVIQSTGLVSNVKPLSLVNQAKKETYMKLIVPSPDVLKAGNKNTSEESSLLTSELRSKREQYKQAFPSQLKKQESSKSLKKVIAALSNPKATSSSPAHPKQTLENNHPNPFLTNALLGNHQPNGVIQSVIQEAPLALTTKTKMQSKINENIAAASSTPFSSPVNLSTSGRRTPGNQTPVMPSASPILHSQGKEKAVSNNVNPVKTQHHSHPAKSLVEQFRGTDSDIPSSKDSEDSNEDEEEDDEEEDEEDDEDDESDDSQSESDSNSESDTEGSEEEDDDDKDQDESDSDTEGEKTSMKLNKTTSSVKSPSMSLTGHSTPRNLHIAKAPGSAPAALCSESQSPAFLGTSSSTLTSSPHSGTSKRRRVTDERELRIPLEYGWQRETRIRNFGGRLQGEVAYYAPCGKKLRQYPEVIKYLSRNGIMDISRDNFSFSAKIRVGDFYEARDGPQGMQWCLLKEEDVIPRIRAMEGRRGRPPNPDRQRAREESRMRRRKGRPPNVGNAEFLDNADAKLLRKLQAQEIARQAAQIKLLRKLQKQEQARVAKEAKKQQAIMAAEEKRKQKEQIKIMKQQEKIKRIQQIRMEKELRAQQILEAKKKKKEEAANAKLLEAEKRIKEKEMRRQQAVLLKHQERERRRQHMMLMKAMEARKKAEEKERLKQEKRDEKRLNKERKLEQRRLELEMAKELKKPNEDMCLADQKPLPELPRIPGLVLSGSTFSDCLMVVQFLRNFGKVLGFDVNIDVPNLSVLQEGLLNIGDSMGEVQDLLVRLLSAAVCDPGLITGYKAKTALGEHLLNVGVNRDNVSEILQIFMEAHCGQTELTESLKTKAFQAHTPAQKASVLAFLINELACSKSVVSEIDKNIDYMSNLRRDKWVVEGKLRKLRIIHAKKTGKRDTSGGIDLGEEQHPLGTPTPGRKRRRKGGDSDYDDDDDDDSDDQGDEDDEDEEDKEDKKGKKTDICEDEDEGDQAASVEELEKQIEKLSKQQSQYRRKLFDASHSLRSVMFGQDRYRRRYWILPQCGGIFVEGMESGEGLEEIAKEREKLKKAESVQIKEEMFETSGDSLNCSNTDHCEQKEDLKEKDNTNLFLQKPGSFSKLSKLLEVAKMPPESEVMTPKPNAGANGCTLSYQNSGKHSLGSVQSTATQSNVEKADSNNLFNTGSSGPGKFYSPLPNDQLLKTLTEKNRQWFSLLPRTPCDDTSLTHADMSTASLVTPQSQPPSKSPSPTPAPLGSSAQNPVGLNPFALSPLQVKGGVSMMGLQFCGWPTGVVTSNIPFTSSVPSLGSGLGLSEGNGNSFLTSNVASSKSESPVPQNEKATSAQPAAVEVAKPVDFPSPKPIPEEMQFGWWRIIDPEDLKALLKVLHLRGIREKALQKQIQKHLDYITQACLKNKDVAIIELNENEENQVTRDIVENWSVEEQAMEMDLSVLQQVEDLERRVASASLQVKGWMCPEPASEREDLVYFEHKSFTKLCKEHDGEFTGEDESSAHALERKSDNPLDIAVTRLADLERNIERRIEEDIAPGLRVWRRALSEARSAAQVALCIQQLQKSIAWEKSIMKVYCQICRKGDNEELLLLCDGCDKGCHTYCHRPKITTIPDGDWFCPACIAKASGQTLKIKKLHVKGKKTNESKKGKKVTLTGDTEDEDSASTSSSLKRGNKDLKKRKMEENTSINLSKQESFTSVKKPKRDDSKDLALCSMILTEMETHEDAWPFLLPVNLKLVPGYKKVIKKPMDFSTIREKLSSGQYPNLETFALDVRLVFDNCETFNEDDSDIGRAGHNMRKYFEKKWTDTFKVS
row,Compound,Potency
1,Cc1ccc(SCC(=O)Nc2ncc(C)s2)cc1,inactive
2,COc1ccc(-n2c(=O)c3c(c4cc(OC)ccc4n3C)n(Cc3cccc(C)c3)c2=O)cc1,inactive
3,O=C(Nc1ccc(F)cc1F)c1cnn(-c2ccc(F)cc2)c1-n1cccc1,inactive
4,COc1cc(-n2c(C)nc3cc(C(=O)NCc4ccco4)ccc32)cc(OC)c1OC,56.2 µM (active)
5,Cc1ccc(S(=O)(=O)N2CCN(CC(=O)N/N=C/c3cc([N+](=O)[O-])ccc3Cl)CC2)cc1,inactive
6,Cc1nc2nc(SCC(=O)N(Cc3ccccc3)C(C)C)nn2c(C)c1Cc1ccccc1Cl,inactive
7,O=C(NC(=S)Nc1ccccc1C(=O)O)c1ccc(-c2ccc(Br)cc2)o1,44.7 µM (active)
8,Cc1ccc(-n2c(=O)c3cccnc3n2CC(=O)NCc2ccc(F)cc2)cc1C,inactive
9,Cc1cc(/C=C2/NC(=O)NC2=O)c(C)n1-c1cccnc1,inactive
10,CCOc1ccccc1NC(=O)Cn1c(=O)n(Cc2ccco2)c(=O)c2sc3ccccc3c21,inactive
11,CCOc1ccc(-n2c(O)c(/C=N/Nc3nnc(C)c(=O)[nH]3)c3ccccc3c2=O)cc1,12.6 µM (active)
12,CCOC(=O)C(Cc1ccc(N)cc1)N1C(=O)c2ccccc2C1=O (centres undefined),inactive
13,COc1ccccc1OCC(=O)O/N=C(\N)c1ccccn1,inactive
14,CN1C=CC=C/C1=C1\SC(=S)N(Cc2ccccc2)C1=O,50.1 µM (active)
15,Cc1ccc(NC(=O)Cc2ccc(NC(=O)N3CCCCc4ccccc43)cc2)cc1,inactive
16,CC(=O)Nc1ccc(Nc2cc(C)nc(Nc3ccc(NC(C)=O)cc3)n2)cc1,56.2 µM (active)
17,C/C(=N\NC(=O)c1ccccc1F)c1ccccn1,20 µM (active)
18,CCCCCn1c(CCCNC(=O)c2ccccc2OC)nc2ccccc21,inactive
19,Cc1ccccc1CSc1nnc(Cn2c(=O)sc3ccccc32)n1C,inactive
20,CCOc1ccc(CCNC(=O)c2cc3c(=O)n(C)c4ccccc4c3n2C)cc1,inactive
21,COc1ccccc1CNC(=O)Cn1nc(C)c2nn(-c3ccc(Cl)cc3)c(C)c2c1=O,inactive
22,CCc1nnc(NS(=O)(=O)c2ccc(NC(=S)NC(=O)c3cccs3)cc2)s1,inactive
23,S=C(c1ccccc1)N1CCCC1,inactive
24,COc1ccc(NC(C)=O)cc1NC(=O)CN1CCN(c2ccc(F)cc2)CC1,inactive
25,Cc1cc(C)c2nc(-c3ccco3)cc(C(=O)O)c2c1,39.8 µM (active)
26,Cc1ccc(OCCSc2nc(C)c(Cc3ccccc3)c(=O)[nH]2)cc1,inactive
27,Cc1ccc(-c2nc(CS(=O)(=O)CC(=O)NCc3ccccc3Cl)c(C)o2)cc1,inactive
28,Cc1ccc(C)c(N2C(=O)N(Cc3c(F)cccc3Cl)c3ccccc3S2(=O)=O)c1,inactive
29,CCN(Cc1ccccc1)C(=O)c1cn(-c2cccc(OC)c2)c(=O)c2ccccc12,inactive
